# Screen size: about 360,000 compounds; about 11,000 (3.1%) were called active. Inconclusive results (about 4%) are left out. Calls follow the shape of the dose curve; as a rule, active = well fitted inhibition curve with a large enough effect; inconclusive = small, poorly fitted or top-dose-only effect; inactive = no such curve, though single readings can be large or run the other way. The sample as a whole holds a higher share of actives than the screen did.
# Molecular target: Schistosoma mansoni thioredoxin glutathione reductase (TGR) (UniProt Q962Y6)
# Test: qHTS Assay for the Inhibitors of Schistosoma Mansoni Peroxiredoxins; also: nearly all actives have a fitted effect of over 60% in size
# Settings: purified TGR, DTNB reduction, TNB absorbance 405 nm; series mostly up to 114 µM; activity change, negative = inhibition: at the top concentration
# Procedure, shortened: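 Kinetic colorimetric format: TGR-catalysed, NADPH-driven DTNB reduction monitored via TNB absorbance. Enzyme dispensed at 20 nM; compound exposure 15 min at room temperature before reaction start.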
# % is scaled to controls: 0 for no effect and ±100 for the full control effect; potency is read from the fitted curve at half-maximal effect.
Compound,"activity change, negative = inhibition",Potency
COc1ccc(CCN2C(=O)C(C)=C(C)C2=O)cc1OC,0.409% (inactive),
Cc1ccc(S(=O)(=O)Cn2nnnc2CN2CCN(Cc3ccc4c(c3)OCO4)CC2)cc1,5.87% (inactive),
COc1ccc(OCC(=O)Nc2nnc(-c3ccco3)s2)cc1,,28.2 µM (active)
CSc1nnc(NC(=O)c2nc(S(=O)(=O)Cc3ccc(C)cc3)ncc2Cl)s1,,3.16 µM (active)
COc1ccc(OC)c(-c2csc(-c3c(N)c(C(=O)c4ccccc4)n4ccccc34)n2)c1,-0.11% (inactive),
Cn1c(=O)c2c(-c3ccccc3Br)n(Cc3ccccc3)cc2n(C)c1=O,4.79% (inactive),
COc1ccc(NC(=O)CSc2nc3ncccc3[nH]2)c(OC)c1,3.81% (inactive),
COc1ccc(C(=O)Nc2nonc2-c2ccc(OC)c(OC)c2)cc1Cl,-0.679% (inactive),
CCOC(=O)c1c(SCC(=O)Nc2cccc(C)c2C)nc(=O)[nH]c1C,18.3% (inactive),
COc1ccc(CNC(=O)c2cc3c(=O)[nH]c4ccc(C)cc4c3s2)c(OC)c1,8.13% (inactive),
Cc1ccc(CNC(=O)C2CCCN2S(=O)(=O)c2ccc3c(c2)C(C)(C)C(=O)N3C)cc1 (centres undefined),1.2% (inactive),
O=C(CSc1ccc(-c2ccco2)nn1)Nc1cccc(F)c1,,10 µM (active)
NS(=O)(=O)c1ccc(NC(=S)Nc2ccc(Br)c(Cl)c2)cc1,-19.3% (inactive),
O=c1[nH]c(O)c(C=Nc2cc(F)cc(F)c2)c(=O)[nH]1,-25.8% (inactive),
CCC(Sc1nnc(-c2ccc(OC)cc2)c(-c2ccc(OC)cc2)n1)C(=O)NC1CCCCC1 (centres undefined),-0.319% (inactive),
Cc1ccc(-n2nc(C)c(/C=N/NC(=O)c3cccs3)c2Cl)cc1,-6.16% (inactive),
Cc1ccc(S(=O)(=O)N2CCN(CC(=O)N/N=C/c3ccc(Br)s3)CC2)cc1,-2.13% (inactive),
O=c1cc(-c2ccccc2)n2c(SCc3ccccc3)nnc2[nH]1,-4.13% (inactive),
CC1CCCN(CC(=O)Nc2cc(Cl)ccc2Oc2ccccc2)C1 (centres undefined),3.98% (inactive),
CC1=C/C(=N\OS(=O)(=O)c2ccccc2)C=CC1=O,,2.24 µM (active)
O=C(CNC(=O)c1ccccc1)NCC(=O)OCC(=O)c1ccccc1,14.6% (inactive),
COc1ccccc1C(=O)NCCn1cc(SCc2ccccc2Cl)c2ccccc21,15.5% (inactive),

Compound,"activity change, negative = inhibition",Potency
CCN(CC)C(=O)CSc1nc2ccsc2c(=O)n1Cc1ccccc1Cl,2.09% (inactive),
CCOc1ccc(OCC)c(NS(=O)(=O)c2ccc3[nH]c(=O)ccc3c2)c1,5.65% (inactive),
CCOC(=O)c1ccc(NC2=CC(c3ccc(OCC)cc3)N(c3ccc(C(=O)OCC)cc3)C2=O)cc1 (centres undefined),-0.96% (inactive),
Cc1ccc(-c2nnc(SCc3ccccc3C)o2)cc1,-5.42% (inactive),
CC(Nc1ccc(-c2nc(-c3ccco3)no2)cc1[N+](=O)[O-])c1ccccc1 (centres undefined),,31.6 µM (active)
CC(=O)Nc1cccc(NC(=O)CSc2nccn2Cc2ccc3c(c2)OCO3)c1,0.562% (inactive),
Cc1ccccc1C(=O)Nc1nnc(S(=O)(=O)N(C)c2ccc(Cl)cc2)s1,-8.91% (inactive),
COc1ccccc1-c1cc(C(F)(F)F)nc(S(=O)(=O)CCCC(=O)Nc2ccc(F)cc2F)n1,-34.2% (inactive),
COc1cc(OC)c(N(C)C(=O)c2cc3c(=O)oc4ccccc4c3s2)cc1Cl,-2.14% (inactive),
O=C(NCc1ccccc1)c1cccc(NC(=O)N2CCSc3ncccc32)c1,0.268% (inactive),
CC1CCCN(C(=O)c2cc(-c3ccco3)nc3ccccc23)C1 (centres undefined),,31.6 µM (active)
C=CCN(N=Nc1cccc([N+](=O)[O-])c1)c1cccc([N+](=O)[O-])c1,,20 µM (active)
CCN(CC)c1cc(NC2CCCCC2)c2c3c(onc13)-c1ccccc1C2=O,-3.71% (inactive),
Cc1ccc(Cn2c(CCCNC(=O)C3CCCCC3)nc3ccccc32)cc1,-13.8% (inactive),
CCOc1cccc(-c2nn3c(-c4ccccn4)nnc3s2)c1,0% (inactive),
Cc1nc(N2CCOCC2)c2c(C(=O)NCc3cccc(Cl)c3)c(C)oc2n1,4.57% (inactive),
COc1ccc(CNC(=O)c2cc3c(s2)-c2ccccc2OC3)cc1,0.527% (inactive),
CC(C)NS(=O)(=O)c1ccc(NC(=O)c2cccnc2)cc1,0% (inactive),
CCc1ccc(NC(=O)CCS(=O)(=O)c2cc3c(cc2Cl)NC(=O)CO3)cc1,5.86% (inactive),
O=C(CN1CCOCC1)N/N=C/c1ccc(-c2ccc(Br)cc2)o1,4.92% (inactive),
CCOC(=O)C1CCCN(C(=O)c2ccc(-n3ccc4ccccc43)s2)C1 (centres undefined),9.63% (inactive),
O=C(NC1CCCCCC1)c1cccnc1Sc1ccc(Cl)cc1,-3.38% (inactive),

Compound,"activity change, negative = inhibition",Potency
Cc1ccc(NC(=O)Nc2sc3nc4n(c(=O)c3c2C)CCC(C)CC4)c(Cl)c1 (centres undefined),4.36% (inactive),
Cc1cc2c(cc3c(SCc4cccc(Cl)c4)nnc(C)n32)o1,2.97% (inactive),
Cc1oc(-c2ccccc2F)nc1CN1CCC(C(=O)NCCc2ccc(Cl)cc2)CC1,-0.147% (inactive),
COc1cccc(C2C(C(=O)Nc3ccc(C)cc3C)=C(C)Nc3c(C(=O)Nc4ccccc4)cnn32)c1 (centres undefined),-6.99% (inactive),
COC(=O)CN(c1cccc(C(C)=O)c1)S(C)(=O)=O,,50.1 µM (active)
CN(C)S(=O)(=O)c1cc(NC(=O)CN2C(=O)NC3(CCCc4ccccc43)C2=O)ccc1Cl (centres undefined),-7.41% (inactive),
CCCCS(=O)(=O)c1oc(-c2cccs2)nc1S(=O)(=O)c1ccccc1,,0.501 µM (active)
CCC(C)Nc1oc(-c2ccc(COc3ccc(Cl)cc3)o2)nc1C#N (centres undefined),8.56% (inactive),
CCOc1ccc(N2C(=O)/C(=C/c3ccc(C)o3)N(C)C2=S)cc1,,28.2 µM (active)
Cc1ccc(S(=O)(=O)N2CCC(C(=O)OCC(=O)N3CC(=O)Nc4ccccc43)CC2)cc1,5.68% (inactive),
O=C(NCc1ccco1)c1cnn2c(C(F)(F)F)cc(-c3ccco3)nc12,,50.1 µM (active)
COc1ccccc1OCC(=O)O/N=C(\N)c1ccccn1,11.4% (inactive),
Cc1ccccc1CSc1nc(-c2ccccc2)nc2c1Cc1c(CO)cnc(C)c1O2,,39.8 µM (active)
O=C(CN1C(=O)COc2ccc(Cl)cc21)Nc1ccc(N2CCOCC2)cc1,-47.8% (inactive),
CCOc1cc(C(=O)Nc2nnc3n2CCS3)cc(OCC)c1OCC,8.04% (inactive),
Cc1nn(C(=O)c2ccoc2C)c(N)c1-c1ccccc1,0.165% (inactive),
Cc1ccc(-c2nnc(Nc3cccc(Br)c3)c3ccccc23)cc1S(=O)(=O)NCC1CCCO1 (centres undefined),-1.37% (inactive),
COC(=O)CN1C(=S)N(c2ccccc2)C(=O)C1CC(=O)Nc1ccc(Cl)cc1 (centres undefined),-0.808% (inactive),
Cc1ccc(S(=O)(=O)NCCSc2ccccc2)cc1[N+](=O)[O-],4.17% (inactive),
CN1C(=O)c2ccccc2Sc2ccc(NC(=O)Cc3ccc(Cl)cc3)cc21,2.52% (inactive),
